# Records with an inconclusive call do not appear. Activity calls are given as the source filed them. Unless noted, calls come from the whole dose curve; as a rule, active = well fitted inhibition curve with a large enough effect; inconclusive = small, poorly fitted or top-dose-only effect; inactive = flat fitted curve, though single readings scatter.
# Columns and labels:
# [1] = qHTS for identification of novel therapeutic agents for treatment of microphthalmiaassociated transcription factor (MiT) renal cell carcinoma (RCC) (AID 1963991; calls by dose curve); details: CellTiter-Glo, 48 h; for z-score: stronger effect = lower value; for Potency: active = Z-AUC below -0.8 in all three lines
# Outline: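 Curves over 11 concentrations were fitted to CellTiter-Glo luminescence, scaled between empty wells (0%) and DMSO (100%) viability. Cells were UOK109, UOK124 and UOK145 TFE3-fusion RCC lines at 500/well, exposed 48 hours at 37 C.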
# [2] = qHTS profiling for inhibitors of Plasmodium falciparum proliferation (AID 504749); note: nearly all actives have a fitted effect of over 60% in size;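 for activity, negative = inhibition: 0% = DMSO vehicle and full inhibition = artemisinin control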; details: P. falciparum in erythrocytes, SYBR Green DNA, 72 h, at 28.7 µM (top of the series)
# Outline: (§1)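 Each compound contacts P. falciparum-infected red blood cells for 72 h at 37 C; lysis buffer (Tris, EDTA, saponin, Triton X, SYBR Green I) is added and fluorescence measured next morning; values normalized to controls.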
# 3D7 = test: as above; details: P. falciparum in erythrocytes, SYBR Green DNA, 72 h; series mostly up to 28.7 µM
# Outline: as §1
# 7G8 = test: as above; details: P. falciparum in erythrocytes, SYBR Green DNA, 72 h; series mostly up to 28.7 µM
# Outline: as §1
# AA1029 = test: as above; details: P. falciparum in erythrocytes, SYBR Green DNA, 72 h; series mostly up to 28.7 µM
# Outline: as §1
# AS120 = test: as above; details: P. falciparum in erythrocytes, SYBR Green DNA, 72 h; series mostly up to 28.7 µM
# Outline: as §1
# ATS189 = test: as above; details: P. falciparum in erythrocytes, SYBR Green DNA, 72 h; series mostly up to 28.7 µM
# Outline: as §1
# ATS95 = test: as above; details: P. falciparum in erythrocytes, SYBR Green DNA, 72 h; series mostly up to 28.7 µM
# Outline: as §1
# [3] = TFE3-RCC UOK109 viability, measured here: UOK109 Z-AUC
# [4] = TFE3-RCC viability, measured here: UOK124 Z-AUC
# [5] = TFE3-RCC viability, measured here: UOK145 Z-AUC
# Potency is the fitted concentration of half-maximal effect.
structure (smiles),measurement,setting,value
COc1cc(C=CC(=O)O)ccc1O,z-score,[1]; [3],-0.0784
same,z-score,[1]; [4],0.112
same,z-score,[1]; [5],0.103
N=C1SC(=Cc2ccc(-c3ccc4c(c3)C(=O)NC4=O)o2)C(=O)N1c1ccc(Br)cc1,z-score,[1]; [3],0.374
same,z-score,[1]; [4],0.836
same,z-score,[1]; [5],0.868
N[C@@H](CC(=O)N1CCn2c(nnc2C(F)(F)F)C1)Cc1cc(F)c(F)cc1F,z-score,[1]; [3],0.736
same,z-score,[1]; [4],0.907
same,z-score,[1]; [5],0.666
CC1(C)OC2CC3C4CC(F)C5=CC(=O)C=CC5(C)C4C(O)CC3(C)[C@]2(C(=O)CO)O1 (some centres undefined),z-score,[1]; [3],0.56
same,z-score,[1]; [4],1.01
same,z-score,[1]; [5],-1.73
CO[C@H]1/C=C\O[C@@]2(C)Oc3c(C)c(O)c4c(O)c(c5c(nc6cc(C)ccn65)c4c3C2=O)NC(=O)C(C)=CC=C[C@H](C)[C@H](O)[C@@H](C)[C@@H](O)[C@@H](C)[C@H](OC(C)=O)[C@H]1C,z-score,[1]; [3],0.788
same,z-score,[1]; [4],1.17
same,z-score,[1]; [5],0.817
COc1ccc(C=CC(=O)Nc2ccccc2C(=O)O)cc1OC,z-score,[1]; [3],0.299
same,z-score,[1]; [4],1.48
same,z-score,[1]; [5],-0.0429
C[C@@H]1CCO[C@H]2Cn3cc(C(=O)NCc4ccc(F)cc4F)c(=O)c(O)c3C(=O)N12,z-score,[1]; [3],0.807
same,z-score,[1]; [4],0.941
same,z-score,[1]; [5],1.66
CN1CC(=O)N2C(Cc3c([nH]c4ccccc34)[C@H]2c2ccc3c(c2)OCO3)C1=O (some centres undefined),"activity, negative = inhibition",[2]; parasite line A,3.25% (inactive)
same,"activity, negative = inhibition",[2]; parasite line B,5.31% (inactive)
same,Potency,3D7,inactive
same,Potency,7G8,10 µM (active)
same,Potency,AA1029,inactive
same,Potency,AS120,inactive
same,Potency,ATS189,inactive
same,Potency,ATS95,inactive
CC[C@H](C)C(=O)O[C@H]1C[C@H](O)C=C2C=C[C@H](C)[C@H](CC[C@@H](O)C[C@@H](O)CC(=O)O)[C@H]21,z-score,[1]; [3],0.594
same,z-score,[1]; [4],0.809
same,z-score,[1]; [5],0.248
CC(C)=CCCC(C)=CCCC(C)=CCCC(C)=CCCC(C)=CCCC(C)=CCCC(C)=CCCC(C)=CCCC(C)=CCO,z-score,[1]; [3],0.865
same,z-score,[1]; [4],0.571
same,z-score,[1]; [5],1.27
CO[C@H]1C=CO[C@@]2(C)Oc3c(C)c(O)c4c(O)c(c(C=NN5CCN(C)CC5)c(O)c4c3C2=O)NC(=O)C(C)=CC=C[C@H](C)[C@H](O)[C@@H](C)[C@@H](O)[C@@H](C)[C@H](OC(C)=O)[C@H]1C,z-score,[1]; [3],2.16
same,z-score,[1]; [4],2
same,z-score,[1]; [5],1.3
CC1(C)[C@H]2CC[C@]3(C)[C@@H](C(=O)C=C4[C@@H]5C[C@@](C)(C(=O)O)CC[C@]5(C)CC[C@]43C)[C@@]2(C)CC[C@@H]1O,z-score,[1]; [3],0.727
same,z-score,[1]; [4],0.724
same,z-score,[1]; [5],0.985
O=C1C(CCC(O)c2ccc(F)cc2)C(c2ccc(O)cc2)N1c1ccc(F)cc1 (centres undefined),"activity, negative = inhibition",[2]; parasite line A,3.97% (inactive)
same,"activity, negative = inhibition",[2]; parasite line B,8.1% (inactive)
same,Potency,3D7,inactive
same,Potency,7G8,inactive
same,Potency,AA1029,inactive
same,Potency,AS120,inactive
same,Potency,ATS189,inactive
same,Potency,ATS95,inactive
O=C(O)C1=CO[C@@H](O[C@@H]2O[C@H](CO)[C@H](O)[C@H](O)[C@H]2O)[C@@H]2C(CO)=CC[C@H]12,z-score,[1]; [3],0.598
same,z-score,[1]; [4],0.803
same,z-score,[1]; [5],0.387
CC[C@]1(O)C[C@H]2CN(CCC3=c4ccccc4=N[C]3[C@@](C(=O)OC)(c3cc4c(cc3OC)N(C)[C@H]3[C@@](O)(C(N)=O)[C@H](O)[C@]5(CC)C=CCN6CC[C@]43[C@@H]65)C2)C1,Potency,[1]; TFE3-RCC UOK109 viability,0.332 µM (active)
same,z-score,[1]; [3],-0.8
same,z-score,[1]; [4],-1.02
same,z-score,[1]; [5],-0.904
O=C(O)C1=NC(C(=O)O)CC(C=CN2c3cc(O)c(OC4OC(CO)C(O)C(O)C4O)cc3CC2C(=O)O)=C1 (centres undefined),z-score,[1]; [3],1.58
same,z-score,[1]; [4],0.431
same,z-score,[1]; [5],0.57
CCCCC[C@H](O)C=C[C@H]1[C@H](O)CC(=O)[C@H]1CCCCCCC(=O)O,z-score,[1]; [3],1.1
same,z-score,[1]; [4],0.386
same,z-score,[1]; [5],1.28
CC=C1C2C=C(C)CC1(N)c1ccc(=O)[nH]c1C2 (centres undefined),z-score,[1]; [3],0.936
same,z-score,[1]; [4],0.297
same,z-score,[1]; [5],1.2
CN(C)c1nc(Cc2ccc(NC(=O)c3ccc(C(F)(F)F)cc3)cc2)nc(N(C)C)c1CC(=O)O,z-score,[1]; [3],0.568
same,z-score,[1]; [4],0.491
same,z-score,[1]; [5],0.741
C[C@@H](O)[C@H]1C(=O)N2C(C(=O)OCOC(=O)C(C)(C)C)=C(SC3CN(C4=NCCS4)C3)[C@H](C)[C@H]12,z-score,[1]; [3],1.65
same,z-score,[1]; [4],-0.138
same,z-score,[1]; [5],0.788
C[C@@H]1O[C@@H](O[C@H]2CC[C@@]3(C)[C@H](CC[C@@H]4[C@H]3C[C@@H](O)[C@]3(C)[C@@H](C5=CC(=O)OC5)CC[C@]43O)C2)C[C@H](O)[C@@H]1O[C@H]1C[C@H](O)[C@H](O[C@H]2C[C@H](O)[C@@H](O)[C@@H](C)O2)[C@H](C)O1 (stereo in doubt),Potency,[1]; TFE3-RCC UOK109 viability,0.215 µM (active)
same,z-score,[1]; [3],-2.46
same,z-score,[1]; [4],-1.68
same,z-score,[1]; [5],-0.987
CN(CC=CC#CC(C)(C)C)Cc1cccc2ccccc12,z-score,[1]; [3],0.358
same,z-score,[1]; [4],0.58
same,z-score,[1]; [5],2.39
COc1cc(CNC(=O)CCCCC=CC(C)C)ccc1O,z-score,[1]; [3],0.273
same,z-score,[1]; [4],0.406
same,z-score,[1]; [5],0.0429
CN[C@H]1[C@@H](O[C@@H]2[C@H](O[C@@H]3[C@@H](O)[C@@H](O)[C@@H](N=C(N)N)[C@@H](O)[C@@H]3N=C(N)N)O[C@H](C)[C@@]2(O)C=O)O[C@@H](CO)[C@@H](O)[C@H]1O,z-score,[1]; [3],2.74
same,z-score,[1]; [4],1.27
same,z-score,[1]; [5],2.73
CN[C@@H]1[C@@H](O)[C@@H](O[C@@H]2[C@@H](O)[C@H](O[C@H]3O[C@H](CN)[C@@H](O)[C@H](O)[C@@H]3O)[C@@H](N)C[C@@H]2NC(=O)[C@@H](O)CN)OC[C@]1(C)O,z-score,[1]; [3],2.18
same,z-score,[1]; [4],0.621
same,z-score,[1]; [5],0.614
CCC=CC[C@H]1C(=O)CC[C@@H]1CC(=O)OC,z-score,[1]; [3],-0.107
same,z-score,[1]; [4],0.558
same,z-score,[1]; [5],0.356
CC(=O)OCC(=O)[C@@]1(O)CC[C@H]2[C@@H]3CCC4=CC(=O)C=C[C@]4(C)[C@@H]3[C@@H](O)C[C@@]21C,z-score,[1]; [3],0.953
same,z-score,[1]; [4],0.317
same,z-score,[1]; [5],-2.56
COc1cc2c(cc1OC)[C@@H]1Cc3ccc(OC)c(OC)c3CN1CC2,z-score,[1]; [3],0.652
same,z-score,[1]; [4],0.474
same,z-score,[1]; [5],0.612
CC(C)CN(C[C@@H](O)[C@H](Cc1ccccc1)NC(=O)O[C@H]1CO[C@H]2OCC[C@H]21)S(=O)(=O)c1ccc(N)cc1,"activity, negative = inhibition",[2]; parasite line A,1% (inactive)
same,"activity, negative = inhibition",[2]; parasite line B,-15.6% (inactive)
same,Potency,3D7,inactive
same,Potency,7G8,12.6 µM (active)
same,Potency,AA1029,inactive
same,Potency,AS120,inactive
same,Potency,ATS189,inactive
same,Potency,ATS95,inactive
